The text below walks through data of ChEMBL document CHEMBL3433997, “St. Jude Leishmania screening dataset” (2016).

Common to all, as to type: functional
In assay [1] the target is Solute carrier family 2, facilitated glucose transporter member 1 (Homo sapiens) (UniProt P11166). The experiment in a line: ST_JUDE_LEISH: Cytotoxicity at 2uM final concentration against transgenic Leishmania Mexicana promastigotes LmGLUT1 that are glucose transport deficient and complemented with the human glucose transporter GLUT1. Activity is measured by DNA content using SYBR green in vitro.

Assay [2] deals with Hexose transporter 1 (Plasmodium falciparum) (UniProt O97467). The experiment in a line: ST_JUDE_LEISH: Cytotoxicity at 2uM final concentration against transgenic Leishmania Mexicana promastigotes LmPfHT that are glucose transport deficient and complemented with the Plasmodium falciparum hexose transporter. Activity is measured by DNA content using SYBR green in vitro.
The target of assay [3] is Glucose transporter (Leishmania mexicana) (UniProt O61059). The experiment in a line: ST_JUDE_LEISH: Cytotoxicity at 2uM final concentration against transgenic Leishmania Mexicana promastigotes LmGT2 that are glucose transport deficient and complemented with the L. Mexicana glucose transporter 2. Activity is measured by DNA content using SYBR green in vitro.

Chain of Solute carrier family 2, facilitated glucose transporter member 1 (Homo sapiens) (P11166 whole entry): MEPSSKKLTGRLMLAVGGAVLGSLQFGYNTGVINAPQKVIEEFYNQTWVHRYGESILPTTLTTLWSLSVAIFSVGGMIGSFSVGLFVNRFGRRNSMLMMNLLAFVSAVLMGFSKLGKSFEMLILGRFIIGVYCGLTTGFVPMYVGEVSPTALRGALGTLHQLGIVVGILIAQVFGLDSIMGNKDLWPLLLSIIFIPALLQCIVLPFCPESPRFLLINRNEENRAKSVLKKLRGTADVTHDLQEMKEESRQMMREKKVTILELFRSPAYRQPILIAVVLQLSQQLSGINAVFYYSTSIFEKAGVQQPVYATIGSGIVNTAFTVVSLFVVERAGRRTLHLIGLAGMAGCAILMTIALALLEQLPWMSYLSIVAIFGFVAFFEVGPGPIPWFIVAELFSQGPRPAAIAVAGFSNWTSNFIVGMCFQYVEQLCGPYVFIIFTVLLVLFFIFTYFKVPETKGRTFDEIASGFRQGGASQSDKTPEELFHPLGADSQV

As to `COc1ccc(CNC2CCN(C)CC2)cc1-c1ccc(S(=O)(=O)NCCc2ccccn2)c(F)c1`, the figures for the inhibition in assay [1], in assay [2] and in assay [3] were 3.16%, 2.16% and 4.77%, respectively.

For the compound `O=C1OC(c2ccccc2)(c2ccccn2)CN1C1CCN(Cc2cccn2-c2ccc(Cl)cc2)CC1` (stereo not drawn), the inhibition (usually the relative decrease from the control value, in per cent) was 2.2% in assay [1], 1.43% in assay [2] and -0.08% in assay [3].

As to `COc1ccc(-c2cccc(CNC3CCN(CC4Cn5c(=O)ccc6ccc(F)c4c65)CC3)c2)cc1` (stereo not drawn), the inhibition was 10.7% in assay [1], 10% in assay [2] and 8.16% in assay [3].

For the compound `CC1CCC(C(C)C)C(OC(=O)CSc2nnc3c(n2)[nH]c2ccccc23)C1` (stereo not drawn), the inhibition in assay [1] is -1.05%; in assay [2], -0.14%; in assay [3], -0.42%.

For `CCCCOc1ccc(CNCCCCCCNCc2ccc(OCCCC)c3ccccc23)c2ccccc12`, the results for the inhibition in assay [1], in assay [2] and in assay [3] were 104%, 102% and 103%, respectively.

For the compound `COc1ccc(CNCc2ccc(-c3cccc(-c4nc5cc(F)ccc5[nH]4)c3)cc2)cc1`, the inhibition in assay [1] is 1.04%; in assay [2] it was 4.45%; in assay [3] it was -2.49%.

In the case of `CCCN(CCC)CC(O)COc1ccccc1C(=O)Nc1ccccc1` (stereo not drawn), the inhibition in assay [1] is 1.49%; in assay [2], 1.09%; in assay [3], -5%.

For `COc1cc(Nc2ccnc3cc(-c4ccncc4)ccc23)cc(OC)c1OC`, the figures for the inhibition in assay [1], in assay [2] and in assay [3] were 11.4%, 20.7% and 9.21%, respectively.

As for `O=C(Nc1cccc(-c2ccc(-c3nc4ccccc4[nH]3)s2)c1)c1ccncc1`, the inhibition amounted to 1.95% in assay [1], 9.91% in assay [2] and 3.84% in assay [3].

As to `CSc1nc2cc3c(cc2n1C(=O)c1ccc(C)cc1)OCCO3`, the inhibition in assay [1] amounted to 6.31%; in assay [2], 4.48%; in assay [3], 2.89%.

Take `CCn1c(-c2nonc2N)nc2c(-c3ccccc3)ncc(OCCCCNCCc3ncc[nH]3)c21`: the inhibition in assay [1] is -0.2%; in assay [2], -0.76%; in assay [3], -0.64%.

Regarding `COc1cccc(NC(=O)c2nc(N3CCN(c4ccncc4)CC3)ccc2Cl)c1`, the inhibition was -1.23% in assay [1], 1.65% in assay [2] and 0.29% in assay [3].

`O=C(Nc1ccc(F)c(F)c1)c1ccc(CN2CCCN(Cc3cccc(O)c3)CC2)cc1`: the inhibition stood at 3.12% in assay [1], 2.77% in assay [2] and 3.84% in assay [3].

With `CCN(CC)c1nc(Nc2cc(C)ccc2C)nc(Nc2ccccc2O)n1`, the inhibition in assay [1] came to 4.16%; in assay [2] it was 5.53%; in assay [3] it was 4%.

In the case of `CCN(CC)CCN(Cc1ccc(-c2ccc(C(F)(F)F)cc2)nc1)C(=O)Cn1cc(Cc2cnn(C)c2)c(=O)n2nc(-c3ccccc3)cc12`, the inhibition was determined as 2.39% in assay [1], 3.48% in assay [2] and 0.44% in assay [3].

Consider `Cc1cc(OCC2CCN(c3ncc(C(=O)NC4CC4)cc3Cl)CC2)ccc1F`, for which the inhibition in assay [1] is 1.62%; in assay [2], 1.07%; in assay [3], -1.06%.

As for `CC(C)C1C(O)=C(c2ccc3ccccc3c2)C(=O)N1CC1CCCCC1` (stereo not drawn), the values for the inhibition in assay [1], in assay [2] and in assay [3] were 1.23%, 1.04% and -8.52%, respectively.

As for `O=C(O)c1cc(C(F)(F)F)co1`, the inhibition in assay [1] is -2.13%; in assay [2] it was -1.54%; in assay [3] it was -0.54%.

Take `N#Cc1ccc(-c2ccc(C(=O)NCC3CCN(CCN4CCC(c5ccc6c(c5OCC(N)=O)CCCC6)CC4)CC3)cc2)cc1`: the values for the inhibition in assay [1], in assay [2] and in assay [3] were -0.38%, -0.09% and 2.54%, respectively.

Turning to `COc1cccc(-c2ccc3c(-c4ccc(F)cc4)cnc(N)c3c2)c1`, the inhibition in assay [1] was 5.2%; in assay [2], 4.32%; in assay [3], 2.91%.

On to `CCCN(CCC)CCOc1ccc(C(O)(C#CC(O)(c2ccc(OCCN(CCC)CCC)cc2)c2cccc(Cl)c2)c2cccc(Cl)c2)cc1` (stereo not drawn), for which the inhibition in assay [1] came to 7.1%; in assay [2] it was 4.78%; in assay [3] it was 2.38%.

With `Cc1c(S(=O)(=O)Nc2ccc3nccc(N4CC(C)NC(C)C4)c3c2)sc2ccc(Cl)cc12` (stereo not drawn), the inhibition was 5.22% in assay [1], 6.03% in assay [2] and 3.81% in assay [3].

With `CN(C)CCCn1c(C(=O)OC(c2ccccc2)c2ccccc2)cc2cc(OCc3ccccc3)ccc21`, the figures for the inhibition in assay [1], in assay [2] and in assay [3] were -0.72%, 0.08% and -2.32%, respectively.

In the case of `COc1ccc(Nc2nccc(-c3ccc(NC(=O)c4cc5cc(F)ccc5[nH]4)cc3)n2)cc1`, the values for the inhibition in assay [1], in assay [2] and in assay [3] were -0.57%, 0.09% and -1.37%, respectively.

For `CCOc1cc(C(=O)Nc2ccc3nc(N4CCCCC4)cc(C)c3c2)cc(OCC)c1OCC`, the inhibition in assay [1] stood at 4.92%; in assay [2], 4.24%; in assay [3] it was 3.07%.

Turning to `Cc1cccc2nc(-c3cccc(-c4cccc(C(=O)N5CCCCC5CN5CCC(O)C5)c4)c3)[nH]c12` (stereo not drawn), the inhibition in assay [1] was 0.56%; in assay [2] it was 0.67%; in assay [3] it was -1.67%.

With `O=C(/C=C/c1ccc(Cl)c(Cl)c1)NC1CCC(CN2CCC(Cc3cc4ccccc4[nH]3)CC2)CC1` (stereo not drawn), the inhibition in assay [1] stood at 4.78%; in assay [2], 1.97%; in assay [3], 3.2%.

Regarding `CCOc1ccc(-c2nonc2NC(=O)c2cccs2)cc1OCC`, the figures for the inhibition in assay [1], in assay [2] and in assay [3] were -0.24%, 1.17% and -0.56%, respectively.

For the compound `O=C1COC2(CN1CC1CCN(Cc3ccc(O)c(Cl)c3)C1)c1ccccc1-c1ccccc12` (stereo not drawn), the inhibition in assay [1] is -0.03%; in assay [2] it was -0.11%; in assay [3], -0.34%.

With `O=C(NC1CC1)c1ccc2cc(C(=O)N3Cc4ccccc4C(c4ccccc4)C3)ccc2c1` (stereo not drawn), the inhibition is 2.37% in assay [1], -0.61% in assay [2] and -1.42% in assay [3].

In the case of `FC(F)(F)c1ccc2[nH]c(-c3ccc(-c4ccc(CNCc5cnn(-c6ccccc6)n5)cc4)s3)nc2c1`, the inhibition in assay [1] worked out at 2.88%; in assay [2], 1.1%; in assay [3] it was 2.24%.

On to `CCOc1ccc(C(Cc2ccccc2)NC(=O)c2cccnc2)cc1OCC` (stereo not drawn), for which the inhibition in assay [1] was 0.79%; in assay [2] it was -2.62%; in assay [3], -0.89%.

With `COc1c(CN2CCCC2)cccc1-c1cc2c(-c3ccc(C(=O)O)c(C(C)C)c3)ccnc2[nH]1`, the inhibition was determined as 3% in assay [1], 2.05% in assay [2] and 2.09% in assay [3].

With `COc1ccc(CCNCCCCNCCc2ccc(OC)c3ccccc23)c2ccccc12`, the inhibition in assay [1] amounted to 64.4%; in assay [2], 55.5%; in assay [3], 102%.

Regarding `CCCN(CCC)CCCOc1ccc(C(=O)c2c(-c3ccc(OCCCN(CCC)CCC)cc3)oc3ccc(Cl)cc23)cc1`, the inhibition is 70.8% in assay [1], 49.3% in assay [2] and 31.1% in assay [3].

As to `CCOc1ccc(Nc2ccc3nonc3c2S(=O)(=O)Nc2ccc(OCC)cc2)cc1`, the inhibition in assay [1] was -0.07%; in assay [2], -0.32%; in assay [3] it was -0.61%.
